Shown are actives, neighbours in structure and some others; about 17% of the full set was active somewhere.
TGFb inhibitor: blocks TGF-b signaling; HepG2 CAGA-GFP TGF-b/SMAD3 reporter, GFP fluorescence, 18 h; TGF-beta stimulated, 500 pg/mL final; Potency, µM (doses to about 46.1 µM), usual class: inhibitors; hit rate 1.2% among 410,000; also: nearly all actives have a fitted effect of over 65% in size
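Inhibition was scored as loss of TGF-beta-induced (500 pg/mL final, 18 hours, 37 degrees C) GFP in HEPG2 cells carrying a CAGA-GFP reporter, in DMEM with 1% FBS. Well GFP was summed per cell; Activity was normalised to unstimulated and stimulated DMSO wells, then concentration-response fitting.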
HT1080-NT tox: kills 2HG-producing HT-1080-NT fibrosarcoma cells. HT-1080-NT fibrosarcoma viability, CellTiter-Glo ATP luminescence, 48 h. Potency, µM (highest dose often 46.1 µM), hits mostly cytotoxic. hit rate 1.6% among 360,000;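 also: NT is the 2HG producing partner of a matched IDH1 knockdown line; nearly all actives have a fitted effect of over 55% in size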
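Compounds were tested in concentration-response format on HT-1080-NT cells for 48 hours at 37 degrees C. Cell viability came from CellTiter-Glo luminescence; curves were classified by r2, response magnitude and activity.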
DT40 TDP1 no CPT: qHTS for Inhibitors of human tyrosyl-DNA phosphodiesterase 1 (TDP1): qHTS in cells in absence of CPT | DT40 Tdp1-/- hTDP1 cells, no CPT, ATP luminescence, 48 h | Potency, µM (titrated, usually from 46.2 µM), most hits filed as inhibitors | hit rate 15% among 420,000 | AID 686978, 2013; also: nearly all actives have a fitted effect of over 55% in size
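Cells were dispensed at 400 per well, compounds added by pin tool, plates incubated ≥48 hr at 37 °C, then CellTiter-Glo added for 30 min at room temperature before luminescence reading. Line: DT40 Tdp1-/- complemented with hTDP1; camptothecin omitted.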
HT1080 IDH1KD tx: HT-1080 IDH1 knockdown cell toxicity (counter line). HT-1080 IDH1 knockdown viability, ATP luminescence, 48 h. Potency, µM (highest dose often 46.1 µM), actives largely listed as cytotoxic. hit rate 2% among 360,000. AID 686971
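Knockdown cells (IDH1KD HT-1080) received compounds 2 h after plating at 750 cells/well and were kept 48 h at 37 °C in 5% FBS RPMI. A CellTiter-Glo luminescence read gave % activity for curve fitting.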
DT40 TDP1 CPT: growth inhibition of DT40 Tdp1-/-;hTDP1 cells with camptothecin (screen for TDP1 inhibitors); hit rate 12% among 420,000; AID 686979; Potency, µM (titrated, usually from 46.2 µM), most hits filed as inhibitors; chicken DT40 Tdp1-/-;hTDP1 cells + 20 nM CPT, ATP luminescence, 48 h; also: nearly all actives have a fitted effect of over 55% in size
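Cell growth measured by CellTiter-Glo luminescence after a minimum 48 h, 37 C compound exposure with 20 nM CPT in Tdp1-knockout DT40 cells stably expressing hTDP1, seeded 400/well; qHTS titration format.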
HepG2 tox: counter-screen for TGF-b inhibitors: cytotoxicity in HepG2 cells; HepG2 CAGA-GFP viability, ATP luminescence, 18 h; Potency, µM (highest dose often 46.1 µM), usual class: cytotoxic; hit rate 0.76% among 410,000; AID 588856
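HepG2 CAGA-GFP cells (1000/well, DMEM with 1% FBS) received compound, then TGF-beta at 500 pg/mL final, and were incubated 18 hours at 37 degrees C. Viability was read by CellTiter-Glo luminescence. Media-only wells were set as complete cell-killing and DMSO as no toxicity.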
Hits are given with their value; 0 = inactive; ? = inconclusive; - = no result given; [ ] = remark or other dose. Calls follow the shape of the dose curve; as a rule, active = well fitted curve in the direction sought with a large enough effect; inconclusive = small, poorly fitted or top-dose-only effect, or another doubt; inactive = no such curve, though single readings can be large; an effect the other way counts as inactive or inconclusive.

SMILES	TGFb inhibitor	HT1080-NT tox	DT40 TDP1 no CPT	HT1080 IDH1KD tx	DT40 TDP1 CPT	HepG2 tox
Cc1ccc(-c2nnc(SCC(=O)NCC3CCCO3)nc2-c2ccc(C)cc2)cc1 (stereo not drawn)	0	0	23.1µM	0	?	0
CCN(CC)C(=O)c1cccc(-c2csc(C(O)c3ccc(OC)cc3)n2)c1 (stereo not drawn)	0	0	18µM	?	16µM	0
CCC1CN(C(=O)NCc2ccc(F)cc2)c2cc(Cl)ccc2O1 (stereo not drawn)	?	0	?	0	?	0
Nc1nonc1C(=O)NCCNCc1ccccc1OCc1ccccc1F	0	?	21µM	?	?	0
Cc1cccc(Nc2c(-c3ccsc3)nc3nc(C)cc(C)n23)c1	?	-	?	-	?	0
COc1cccc(C2C(C#N)=C(N)N(N(C)C)C3=C2C(=O)CC(C)(C)C3)c1OC (stereo not drawn)	0	0	0	0	0	0
O=C(c1cnccn1)N1CCC2(CCN(Cc3ccncc3)CC2)CC1	-	-	?	-	0	-
COc1ccc(OC)c(S(=O)(=O)Nc2cccc3ccccc23)c1	0	0	?	0	0	0
C[C@@H]1CN([C@@H](C)CO)C(=O)c2cc(NS(C)(=O)=O)ccc2O[C@@H](C)CCCCO[C@H]1CN(C)Cc1ccc2c(c1)OCO2	?	0	?	0	0	0
CS(=O)(=O)N1CCc2cc(-c3csc(NC(=O)C(c4ccccc4)c4ccccc4)n3)ccc21	0	?	?	0	12µM	0
C[C@H]1C(c2ccc(F)cc2)=NN(c2ccccc2)[C@@H]1CO	?	0	0	0	18µM	0
COCCCN1C(=O)C(CC(=O)NCc2ccco2)CC(C(=O)N(C(C)C)C(C)C)=C1C (stereo not drawn)	0	0	0	0	0	0
CCc1cccc(CC)c1NS(=O)(=O)c1ccc2c(c1)CCN2C(=O)C1CC1	?	-	0	-	?	0
N#Cc1cccc(NC(=O)c2cc(C3CCCCN3C(=O)c3ccc4c(c3)CCO4)on2)c1 (stereo not drawn)	0	0	?	0	?	0
Cc1ccccc1CN1CCc2c(OCC(=O)N3CCCc4ccccc43)cccc2C1=O	0	?	18µM	?	18µM	0
COC(C(=O)N1CCC(CCC(=O)Nc2ccccc2)CC1)c1ccccc1 (stereo not drawn)	0	0	9.2µM	0	20.6µM	0
CC(C)COC(=O)NCCOC(=O)Nc1cccc(Cl)c1	0	0	16.4µM	0	16.4µM	0
O=[N+]([O-])c1cccc(N=NNc2cccc([N+](=O)[O-])c2)c1	0	0	18µM	0	?	0
CCOC(=O)C1=C(O)/C(=C/c2ccc(CNC(=O)C(=O)Nc3ccc(C)cc3)o2)N=C1C	0	0	6.5µM	0	?	0
NC(=O)c1ccc2c(=O)n3c(-c4cc(Cl)c(N)c(Cl)c4)csc3nc2c1	0	?	18µM	?	16µM	0
OCCSc1c(F)c(SCCO)c(SCCO)c(F)c1SCCO	0	0	0	0	0	0
COc1ccccc1N(CC(O)CN1CCOCC1)S(=O)(=O)c1ccccc1 (stereo not drawn)	0	0	0	0	0	0
O=c1[nH]c2ccccc2nc1/C=C/c1ccc(Cl)cc1	0	0	23µM	0	13µM	0
CCN(CC(=O)Nc1ccc(NC(C)=O)cc1)C(=O)Cc1ccc(S(=O)(=O)N2CCOCC2)s1	0	0	0	0	0	0
COc1cc2[nH]c(=O)c(C(=O)NCc3ccc(C)cc3)c(O)c2cc1OC	0	0	?	0	?	0
SMILES	TGFb inhibitor	HT1080-NT tox	DT40 TDP1 no CPT	HT1080 IDH1KD tx	DT40 TDP1 CPT	HepG2 tox
O=C(COC(=O)c1cccs1)NC1CCCC1	0	0	0	0	0	0
Cc1ccccc1S(=O)(=O)N1C[C@H]2CON(C)[C@H]2C[C@H]1c1cccc(Oc2ccccc2)c1	0	0	18.4µM	0	?	0
O=C(CCN1C(=O)C2C3C=CC(C3)C2C1=O)Nc1ccccc1 (stereo not drawn)	0	0	0	0	0	0
COC(=O)CN1C(=S)N(c2ccc(F)cc2)C(=O)C1CC(=O)Nc1ccc(OC)cc1 (stereo not drawn)	0	0	0	0	0	0
CCOC(=O)c1cccc(NC(=O)Nc2c(C)n(C)n(-c3ccccc3)c2=O)c1	0	-	0	-	0	0
COc1cc(C2CC(=O)Nc3cc4c(cc32)OCO4)cc(OC)c1O (stereo not drawn)	0	-	?	-	0	0
COc1ccc2nc(/N=C/c3c(C)[nH]n(-c4ccc(C)cc4)c3=O)sc2c1	0	?	?	?	13µM	8.9µM
